Source: PubChem
Beta cell apopt – inhibitors of cytokine-induced beta cell apoptosis, primary screen, luminescence; INS-1E cytokine-induced death, ATP luminescence, 48 h; percent of positive-control rescue, neutral wells zero; protection from apoptosis, % (concentration not given with the values); hit rate 0.8% among 300,000;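 active = Every replicate reaches about 75%, or at least half do and their mean reaches it too, limit read from the data; inconclusive = At least half of replicates reach the limit but their mean does not; inactive = Under half of replicates reach the limit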;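 note: 0% = cytokine-treated negative control wells and 100% = positive control rescue; higher means more ATP so stronger rescue from cytokine killing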
A1 inh – caspase 3/7 activation in MEF A1-2A-BIM cells, primary screen, A1 inhibitor project, cell-based, luminescence, HTS. AID 2462, 2010. caspase activation, % (no concentration beside the values). Caspase-Glo 3/7 luminescence, 3 h; percent of clofoctol response, vehicle zero. hit rate 0.066% among 330,000;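 active = over half of replicate activation scores above 10%, or exactly half above 10 with the replicate mean above 10; inconclusive = replicate mean below 10 yet half the replicates above 10; inactive = over half of replicates below 10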
Jurkat NFkB inh – inhibitors of induced NF-kB luciferase reporter, primary screen, TCR NF-kB activation inhibitor project, cell-based, luminescence, uHTS. Jurkat, PMA/ionomycin-induced NF-kB luciferase reporter. inhibition, % at 4 µM. hit rate 0.53% among 330,000. AID 435003, 2010; in the data active = inhibition above about 50%
697 NFkB inh – inhibitors of PMA/ionomycin-induced NF-kB reporter, 697 cells, primary screen, B-cell NF-kB inhibitor project, cell-based, luminescence, uHTS. inhibition, % at 4 µM. hit rate 0.33% among 330,000. AID 435022, 2010. 697 B-cell NF-kB luciferase reporter, 16 h; in the data active = inhibition above about 35%
Mdm2-MdmX inh – inhibitors of human Mdm2-MdmX association, primary screen, cell-based, luminescence, split luciferase, SaOS-2, uHTS | Protein Mdm4 (Homo sapiens) + E3 ubiquitin-protein ligase Mdm2 (Homo sapiens), … | hit rate 3% among 330,000 | inhibition, % at 8 µM | SaOS-2 split-luciferase Mdm2/MdmX complementation;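 active = inhibition of at least 50% at 8 µM in the primary screen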
NTR1 agonist – agonists of human NTR1, primary screen, imaging, U2OS cells, beta-arrestin-GFP, high content. Neurotensin receptor type 1 (Homo sapiens), P30989. NTR1-U2OS beta-arrestin-GFP spot imaging, agonist mode. activation, % at 20 µM. hit rate 0.17% among 330,000. AID 493036, 2011;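 active = activation at or above 40% of the spot to cytoplasm intensity ratio, with at least 20 cells analyzed; inconclusive = wells under 20 cells, flagged as cytotoxic or low count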;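 note: 0% = DMSO without peptide and 100% = 100 nM NTR1 peptide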
Target sequence (P30989 whole entry, looked up): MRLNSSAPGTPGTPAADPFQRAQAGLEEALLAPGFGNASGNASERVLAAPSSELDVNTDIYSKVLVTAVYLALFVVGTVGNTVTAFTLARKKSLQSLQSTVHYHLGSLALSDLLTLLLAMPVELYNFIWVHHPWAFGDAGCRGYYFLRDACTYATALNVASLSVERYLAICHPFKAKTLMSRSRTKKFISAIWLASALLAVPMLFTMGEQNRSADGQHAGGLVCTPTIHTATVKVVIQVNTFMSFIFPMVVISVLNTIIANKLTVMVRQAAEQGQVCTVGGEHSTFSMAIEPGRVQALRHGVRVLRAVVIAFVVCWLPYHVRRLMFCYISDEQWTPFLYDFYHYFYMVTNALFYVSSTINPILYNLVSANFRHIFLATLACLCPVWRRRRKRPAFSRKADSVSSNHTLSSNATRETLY
Mdm2-MdmX conf – Mdm2-MdmX complex disruptors, retested hits, confirmation, luminescence, single concentration; shares compounds with Mdm2-MdmX inh; Mdm2-MdmX binding, luminescent assay; inhibition, % at 8 µM; hit rate 55% among 10,000; in the data active = inhibition above about 40%
Full FLuc ctr – full-length luciferase signal inhibition, confirmation, counter-screen for Mdm2/MdmX interaction inhibitor project, cell-based, single concentration, SaOS-2. inhibition, % at 8 µM. shares compounds with Mdm2-MdmX inh. hit rate 77% among 6,200. SaOS-2 full-length luciferase counterscreen, luminescence;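 active = mean inhibition at 8 µM reaching about 37%, which flags the compound as non-specific, limit read from the data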;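 note: p53-null SaOS-2 cells with luciferase driven by a doxycycline-inducible promoter; compound on cells about two nights before reading with doxycycline added after day one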
The depositor's hits bear a star; ? = inconclusive; nt = no result given. The list is not random: actives were taken first. Their share in the collection is about 3.8%.

SMILES	Beta cell apopt	A1 inh	Jurkat NFkB inh	697 NFkB inh	Mdm2-MdmX inh	NTR1 agonist	Mdm2-MdmX conf	others
CC(C)OCCCn1c(SCC(=O)Nc2ccccc2C(F)(F)F)nc2nccnc2c1=O	-5	-2	-1	-14	17	0	nt
CCCNC(=O)c1ccc2c(=O)c(O)c(-c3ccsc3)[nH]c2c1	8	3	30	-15	57*	2	23
O=C1NC(Cc2ccc(O)cc2)c2nc3ccc(Cl)cc3c(=O)n2-c2ccc(Cl)cc21 (centres undefined)	5	0	3	-9	19	0	nt
Cc1ccnc(NC(=O)CN(C)S(=O)(=O)c2cccc3nsnc23)c1	-11	0	-11	-4	-10	0	nt
COc1ccc(NC(=O)c2cccc3c2C(=O)c2ccc(-c4ccc(F)cc4OCc4ccccc4)cc2S3(=O)=O)cc1	0	3	2	6	78*	-1	31
COCc1cc(CN2CCCC2)c(O)c2ncccc12	5	0	18	-21	38	0	nt
NC(=O)c1cc2ccncc2c2ccccc12	-43	0	38	10	90*	0	94*	Full FLuc ctr=51*
CCc1cc(C(=O)NCC(C)(C)N2CCOCC2)sc1C	1	0	4	6	12	-2	nt
COc1ccc(-n2cc(CNC3CCN(C)CC3)c(-c3cccc(F)c3)n2)cc1	1	0	-15	13	66*	5	57*	Full FLuc ctr=41*
COC(=O)C1=C(C)N(CC2CC2)C(=NCc2cccc(C(F)(F)F)c2)N[C@H]1c1ccccc1	-5	0	3	0	54*	0	24
COc1ccc(OC)c2[nH]c(C(=O)N/N=C/c3ccccc3O)cc12	96*	0	36	-16	82*	6	71*	Full FLuc ctr=32
CCN(CC)CCN(C(=O)CCS(=O)(=O)c1ccccc1)c1nc2c(C)cc(C)cc2s1	2	1	1	12	51*	2	37	Full FLuc ctr=87*
CCOc1cc(/C=N\NC(=O)Cc2ccccc2)ccc1OCC(=O)Nc1ccc(C)c(C)c1	0	0	2	2	94*	12	75*	Full FLuc ctr=76*
CN(C)S(=O)(=O)n1cc(/C=C(\NC(=O)c2ccccc2Cl)C(=O)NCCCn2ccnc2)c2ccccc21	7	-1	8	3	37	0	nt
COc1ccc(CCN2CCCn3c2nc2c3c(=O)n(CC(N)=O)c(=O)n2C)cc1OC	6	0	-2	-14	-11	0	nt
Cc1ccc(S(=O)(=O)Nc2ccc3c(c2)CC(=O)N([C@H](C)CO)C[C@@H](C)[C@H](CN(C)Cc2ccc(-c4ccccc4)cc2)O3)cc1	-9	0	-24	-8	82*	14	39	Full FLuc ctr=63*
O=C(Nc1nccs1)c1cc(-c2ccccn2)nc2c(Cl)cccc12	4	3	7	-29	78*	1	25
O=C(CCCC(=O)c1ccccc1)NCCc1ccccc1F	-9	0	3	20	-8	-2	nt
CC1(C)Oc2ccc3ccc(=O)oc3c2-c2cn[nH]c21	4	0	3	28	60*	0	19
CCN1CCN(c2ccc(NC(=O)c3ccc(Br)o3)cc2)CC1	nt	nt	-83	-83	-33	1	nt
CCc1ccc(N(CC(=O)Nc2nc3ccc(C)cc3s2)S(=O)(=O)c2c(C)noc2C)cc1	nt	0	-3	-23	60*	16	12
O=C(Nc1cccc(-c2cn3ccccc3n2)c1)c1cccc(Cl)c1	58	-2	-19	-43	75*	39	-8
Cc1cc(C)c2c(N)c(C(=O)c3ccccc3)sc2n1	3	-1	-8	1	8	2	nt
COc1cc([N+](=O)[O-])cc(/C=N/NC(=O)C(C)Nc2cccc(C)c2)c1O (centres undefined)	nt	0	-1	27	36	0	nt
CCOC(=O)c1ccc(NC(=O)c2cnccn2)cc1	nt	nt	-27	-37	-30	-3	nt
SMILES	Beta cell apopt	A1 inh	Jurkat NFkB inh	697 NFkB inh	Mdm2-MdmX inh	NTR1 agonist	Mdm2-MdmX conf	others
CCc1cc2ccc(OC)cc2nc1SCC(=O)Nc1cc(C)on1	18	-1	0	1	50*	22	32
CCn1c(SCC(=O)N2c3ccccc3CCc3ccccc32)nc2c1c(=O)n(C)c(=O)n2C	4	0	6	28	11	2	nt
Nc1nc(-c2ccco2)nn1C(=O)c1ccc(Cl)cc1	3	0	-7	16	19	1	nt
COc1ccccc1N1CCN(c2ccc3cc(S(=O)(=O)N4CCCCC4)ccc3n2)CC1	29	-1	13	-34	51*	2	6
N/C(=N\OC(=O)C(c1ccccc1)c1ccccc1)c1cccnc1	1	0	-6	4	52*	3	9
Cc1ccc(N(CC(=O)NC2CCCCC2)S(=O)(=O)c2cccs2)cc1	-4	0	1	-4	66*	1	12
N=c1n(CC(=O)c2ccc(Br)cc2)c2ccccc2n1Cc1ccccc1	16	0	2	-13	97*	16	75*	Full FLuc ctr=55*
COc1ccc(C(C(=O)NC2CCCC2)N(C(=O)c2ccco2)c2cc3c(cc2C(C)=O)OCO3)cc1 (centres undefined)	0	0	-14	-15	-16	0	nt
O=C(CN1C(=O)CCC1=O)c1ccc(-c2ccccc2)cc1	1	0	-9	-27	-13	0	nt
COc1ccc(NC(=O)Cn2nc(C(=O)O)c3ccccc3c2=O)cc1S(=O)(=O)N1CCCCC1	-8	-3	14	1	7	5	nt
CS(=O)(=O)c1sc(C#N)c2c1C(=O)CC(c1ccccc1)C2 (centres undefined)	39*	57*	21	1	99*	2	100*	Full FLuc ctr=2
